Screening data (PubChem)
USP30 inh: inhibitors of human USP30 deubiquitinase; Q70CQ3; purified USP30, Ub-rhodamine cleavage fluorescence; inhibition, % at 25 µM; 47,000 tested, 5.3% active
OTUD3 block: inhibitors of human OTUD3 deubiquitinase. purified OTUD3, Ub-rhodamine fluorescence, 2 h. inhibition, % at 25 µM. 47,000 tested, 0.7% active. AID 1645858
USP28 inh: human USP28 deubiquitinase inhibition. 47,000 tested, 3% active. purified USP28, Ub-rhodamine cleavage fluorescence, 30 min. inhibition, % at 25 µM
Target sequence (Q96RU2 whole entry, looked up): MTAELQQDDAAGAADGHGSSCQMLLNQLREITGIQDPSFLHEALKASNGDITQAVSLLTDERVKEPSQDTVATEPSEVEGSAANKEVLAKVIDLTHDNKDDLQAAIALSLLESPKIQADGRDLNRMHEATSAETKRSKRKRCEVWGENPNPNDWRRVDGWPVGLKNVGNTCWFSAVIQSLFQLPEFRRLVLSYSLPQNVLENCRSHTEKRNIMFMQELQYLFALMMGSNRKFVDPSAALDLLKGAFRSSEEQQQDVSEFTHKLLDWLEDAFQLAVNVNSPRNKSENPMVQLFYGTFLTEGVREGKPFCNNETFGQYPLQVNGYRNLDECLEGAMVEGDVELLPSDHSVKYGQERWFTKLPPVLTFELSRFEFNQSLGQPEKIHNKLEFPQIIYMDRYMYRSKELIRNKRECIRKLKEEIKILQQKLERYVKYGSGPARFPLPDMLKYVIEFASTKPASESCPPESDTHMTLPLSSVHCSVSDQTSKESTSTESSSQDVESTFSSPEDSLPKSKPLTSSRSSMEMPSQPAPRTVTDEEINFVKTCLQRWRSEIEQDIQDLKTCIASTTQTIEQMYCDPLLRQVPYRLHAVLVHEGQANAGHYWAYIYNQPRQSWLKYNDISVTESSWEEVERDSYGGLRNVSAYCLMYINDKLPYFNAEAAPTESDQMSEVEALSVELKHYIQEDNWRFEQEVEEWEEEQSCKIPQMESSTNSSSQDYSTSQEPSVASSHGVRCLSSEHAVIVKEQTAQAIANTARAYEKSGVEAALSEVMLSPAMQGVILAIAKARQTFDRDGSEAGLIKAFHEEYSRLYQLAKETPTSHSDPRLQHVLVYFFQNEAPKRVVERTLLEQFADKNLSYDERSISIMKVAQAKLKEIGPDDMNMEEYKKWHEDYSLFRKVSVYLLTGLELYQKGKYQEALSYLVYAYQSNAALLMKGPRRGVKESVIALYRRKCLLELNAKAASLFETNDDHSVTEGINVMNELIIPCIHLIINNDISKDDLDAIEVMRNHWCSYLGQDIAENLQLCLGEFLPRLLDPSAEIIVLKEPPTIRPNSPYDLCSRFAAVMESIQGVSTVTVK
USP10 block: human USP10 deubiquitinase inhibition. Q14694. purified USP10, Ub-rhodamine fluorescence, 60 min. inhibition, % at 20 µM. 47,000 tested, 1.1% active. AID 1645856
USP17 block: human USP17-like deubiquitinase inhibition. A8MUK1. purified USP17, Ub-rhodamine cleavage fluorescence, 3 h. inhibition, % at 50 µM. 47,000 tested, 6.5% active. AID 1645855
USP8 block: inhibitors of human USP8 deubiquitinase | AID 1645853 | purified USP8, Ub-rhodamine cleavage fluorescence, 30 min | 47,000 tested, 4.2% active | P40818 | inhibition, % at 20 µM
The depositor's hits bear a star; nt = no result shown. Most compounds without a hit are left out; they make up all but 13% or so of the library. Cut-off read from the data, not from the text of the source: active = inhibition above about 30%; inactive = the rest.

SMILES	USP30 inh	OTUD3 block	USP28 inh	USP10 block	USP17 block	USP8 block
Nc1nc(SC/C=C/c2ccccc2)n[nH]1	21	6	13	0	7	15
CC(C)C1=CCC2C(=C1)CCC1[C@]2(C)CCC[C@@]1(C)C(=O)O (some centres undefined)	21	3	5	2	25	19
O=c1[nH]c2c(cc1CNc1ccc(Cl)cc1)c(-c1cccc(F)c1)nn2-c1ccccc1	-62	-8	-16	5	38*	-9
COc1ccccc1CCNc1ncnc2c1[nH]c1ccccc12	-11	-14	0	2	-3	0
CC(C)(C)c1cc(N2CCOCC2)nc(SCc2cccc(C(=O)O)c2)n1	11	7	0	4	15	12
O=C(NC1(O)C(=O)c2ccccc2C1=O)c1cccc2c1-c1ccccc1C2=O	45*	23	15	9	91*	95*
CC(C)CCNC(=O)CSc1nc(-c2cccc(Cl)c2)nc2cc(=O)[nH]n12	25	25	18	25	42*	19
COc1ccc(C(N)=O)c(OCc2noc(-c3ccccc3Cl)n2)c1	-127	-17	-28	-6	-25	7
COCCN1C[C@@]23CN(C(=O)NCc4ccccc4C)C[C@@H](C[C@@H]2S1(=O)=O)O3	27	12	17	-1	8	-20
O=C(NCCc1ccc(F)cc1)c1cc2c([nH]c1=O)CCCC2	-1	-2	-12	1	42*	2
Cc1oc2ncn3nc(C(C)Oc4cccc5ccccc45)nc3c2c1C (centres undefined)	-144	-13	-9	-11	32*	78*
O=S(=O)(c1cccc(Cl)c1)N1CCN(c2cnn3cnnc3c2)CC1	9	6	10	1	43*	-10
Cc1cc(C)nc(SCc2cc(=O)n3[nH]c(C)c(-c4ccccc4)c3n2)n1	46*	14	23	13	-5	-108
O=C(NC(c1ccccc1)c1nnc(-c2ccccc2)o1)c1ccccc1Cl (centres undefined)	32*	12	7	3	39*	0
O=C(Nc1cccc2cccnc12)c1nnn(-c2ccccc2)n1	18	0	0	0	44*	-20
CC1CCN(S(=O)(=O)c2c[nH]c(-c3nnc(C(=O)N4CCCC4)o3)c2)CC1	47*	16	19	9	28	30
O=C(Nc1cccc(Oc2ccccc2)c1)c1c(F)cccc1F	-23	-20	36*	-4	-4	-8
Cc1scc2nc(C(C)C)nc(N3CCC(C(=O)NC4CC4)CC3)c12	-303	-64	-62	-9	-94	-55
O=C(c1cccnc1)N1CCCC(c2cc(-c3ccccc3)n[nH]2)C1 (centres undefined)	7	6	1	4	8	0
O=C(Nc1nc2ccc(F)cc2s1)c1cccc2c(Br)cccc12	23	4	-1	4	33*	21
Cc1cc(C)cc(C(=O)N2CCCC3(CCCN3C)C2)c1 (centres undefined)	0	-4	-17	4	-18	-60
COc1ccc(Sc2nc(-c3ccccn3)ncc2OC)cc1	35*	14	8	3	6	3
O=C(Nc1ccc(-c2nccs2)cc1)c1ccccc1Cl	-10	-10	8	2	-22	-56
CC(=O)c1ccc(NC(=O)Cc2sc(C)nc2-c2ccc(C)cc2)cc1	-3	-1	39*	1	-5	-25
Cc1c(OCC(=O)NCC(=O)N2CCC3(O)CCCCC3C2)ccc2c3c(c(=O)oc12)CCCC3 (centres undefined)	7	41*	-6	-4	5	1
SMILES	USP30 inh	OTUD3 block	USP28 inh	USP10 block	USP17 block	USP8 block
COc1ccc(-c2nnc(SCC(=O)Nc3ccc4[nH]c(=O)[nH]c4c3)n2C)cc1	5	10	1	-2	13	38*
COc1cccc(CNc2nc3c(S(=O)(=O)c4ccc(F)cc4)nnn3c3ccccc23)c1	13	0	2	1	nt	9
COc1cccc(-n2nnc(-c3nnc(-c4ccccc4C)o3)c2C)c1	49*	8	2	5	-2	-17
Cc1cccc(CN2C(=O)c3ccccc3Sc3ccc(C(=O)NC4CCCC4)cc32)c1	0	-3	2	4	-6	0
COc1cccc(NC(=O)C2CC(=O)Nc3nc(SCc4ccccc4)nn32)c1 (centres undefined)	21	11	12	13	5	8
O=C(/C=C/C=C/C=C/C1CCCCC1)NC1=C[C@@](O)(/C=C/C=C/C=C/C(=O)NC2=C(O)CCC2=O)[C@@H]2O[C@@H]2C1=O	-39	73*	75*	-5	68*	-24
CC1=C(C(=O)Nc2ccccc2)C(c2ccncc2)n2c(nc3ccccc32)N1 (centres undefined)	12	3	20	0	0	3
CC(C)(C)Nc1c(-c2ccc(F)cc2)nc2sc(N3CCN(CC(N)=O)CC3)nn12	1	7	10	-2	0	0
O=C(COc1ccccc1)Nc1ccc(-c2nc3cnccc3o2)c(O)c1	-16	-18	-33	25	0	84*
Cc1cc(C)c2nc(N3CCCC(C(=O)NCc4ccccc4C)C3)sc2c1 (centres undefined)	19	25	19	4	33*	27
CC(C)(C)c1cc(C(=O)NC2CCCC2)nc2ccnn12	31*	14	7	1	31*	13
COc1cccc(NC(=O)Cn2c(=O)n(CCCC(=O)NCc3ccco3)c(=O)c3ccccc32)c1	7	16	15	5	44*	4
Cc1cccc(-c2cc(C(=O)Nc3ccccc3F)[nH]n2)c1O	58*	19	36*	13	90*	24
Nc1cc(-c2cn[nH]c2C2CCCN2S(=O)(=O)c2ccccc2)ccn1 (centres undefined)	-10	-6	-12	0	-2	1
CCCCn1c(-c2ccccn2)nc2c1c(=O)[nH]c(=O)n2CCC	-6	7	0	-1	8	-8
Cc1cnc(N2CCC3(CCN(C(=O)c4cscn4)CC3)CC2)nc1	2	3	-1	1	-29	-148
Cn1c(O)c(C2=Nc3ccccc3SC(c3cccc(O)c3)C2)c(=O)[nH]c1=O (centres undefined)	-27	-1	15	24	39*	11
CC(=O)c1cccc(NC(=O)COc2ncnc3sccc23)c1	-179	-36	-32	-4	-41	39*
O=S(=O)(c1cccc2cccnc12)N1CCCC1c1ccc(F)cc1 (centres undefined)	-9	7	10	0	-5	5
Cc1cc(C2CCCN2C(=O)c2cc(-c3cccc(Cl)c3)on2)no1 (centres undefined)	24	10	21	0	23	0
O=C(NCCC1=CCCCC1)c1cnn2c3c(cnc12)CCCCCC3	38*	14	28	10	20	15
